# Rows were chosen to be rich in hits. Some 2.4% of all compounds tested hit in one or more screens of this group.
# Pol beta inh = qHTS Assay for Inhibitors of DNA Polymerase Beta. actives 1.3% (n = 340,000). Potency, µM (doses to about 114 µM), for inactives: top-dose activity change, negative = inhibition, hits mostly inhibitors. Pol beta primer extension/strand displacement, fluorescence kinetic; note: potency is the fitted concentration of half-maximal effect; % is set by controls: 0 for no effect and ±100 for the full control effect
#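 Curves were derived by four-parameter Hill fits of normalized qHTS data. The kinetic fluorescent primer-extension read was taken at 0 and 10 min after 50 nM substrate, following a 15 min room-temperature preincubation of 10 nM enzyme with compounds.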
# WRN helicase inh-1 = qHTS for Inhibitors of WRN Helicase; actives 0.46% (n = 360,000); Potency, µM (series often up to 114 µM), without a hit: at the highest dose activity change, negative = inhibition, hits mostly inhibitors; AID 651768, 2012; Bifunctional 3'-5' exonuclease/ATP-dependent helicase WRN (Homo sapiens), Q14191; WRN helicase unwinding, fluorescent forked duplex, kinetic; note: potency is the fitted concentration of half-maximal effect; % is set by controls: 0 for no effect and ±100 for the full control effect; nearly all actives have a fitted effect of over 55% in size
#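 Kinetic red-fluorescence monitoring (525/598 nm) tracks WRN helicase activity after 100 nM fluorophore-quencher forked duplex and 2 mM ATP are added to 20 nM enzyme pretreated 15 min at room temperature with compound.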
# Pol kappa inh-1 = qHTS for Inhibitors of Polymerase Kappa | DNA polymerase kappa (Homo sapiens), Q9UBT6 | AID 588579, 2011 | Potency, µM (highest dose often 107 µM), without a hit: top-dose activity, negative = inhibition, actives largely listed as inhibitors | actives 0.53% (n = 400,000) | purified Pol kappa, fluorescent DNA synthesis assay, 10 min; note: potency is the fitted concentration of half-maximal effect; % is set by controls: 0 for no effect and ±100 for the full control effect
#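 Inhibition of 10 nM Pol kappa is measured by a fluorescent read-out at 0 and 10 min following addition of 50 nM substrate (final), with a 15-min room-temperature compound preincubation.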
# FEN1 inh-1 = qHTS Assay for the Inhibitors of Human Flap endonuclease 1 (FEN1). P39748. Recombinant FEN1 flap cleavage, fluorescence, 15 min. Potency, µM (titrated, usually from 114 µM), without a hit: top-dose activity change, negative = inhibition, usual class: inhibitors. actives 0.35% (n = 390,000). AID 588795, 2011; note: potency is the fitted concentration of half-maximal effect; % is set by controls: 0 for no effect and ±100 for the full control effect; nearly all actives have a fitted effect of over 65% in size
#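 Read-out was taken twice, immediately and after 15 min, following addition of 50 nM substrate to 10 nM FEN1 that had sat with test compound for 15 min at room temperature. Curves came from a four-parameter Hill model.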
# Pol eta inh-1 = qHTS for Inhibitors of Polymerase Eta | recombinant Pol eta, fluorescent DNA replication assay | Potency, µM (series often up to 114 µM), for the others: at the highest dose activity change, negative = inhibition, usual class: inhibitors | actives 1.2% (n = 390,000) | AID 588591, 2011; note: potency is the fitted concentration of half-maximal effect; % is set by controls: 0 for no effect and ±100 for the full control effect
# Target sequence (Q9Y253 whole entry, looked up): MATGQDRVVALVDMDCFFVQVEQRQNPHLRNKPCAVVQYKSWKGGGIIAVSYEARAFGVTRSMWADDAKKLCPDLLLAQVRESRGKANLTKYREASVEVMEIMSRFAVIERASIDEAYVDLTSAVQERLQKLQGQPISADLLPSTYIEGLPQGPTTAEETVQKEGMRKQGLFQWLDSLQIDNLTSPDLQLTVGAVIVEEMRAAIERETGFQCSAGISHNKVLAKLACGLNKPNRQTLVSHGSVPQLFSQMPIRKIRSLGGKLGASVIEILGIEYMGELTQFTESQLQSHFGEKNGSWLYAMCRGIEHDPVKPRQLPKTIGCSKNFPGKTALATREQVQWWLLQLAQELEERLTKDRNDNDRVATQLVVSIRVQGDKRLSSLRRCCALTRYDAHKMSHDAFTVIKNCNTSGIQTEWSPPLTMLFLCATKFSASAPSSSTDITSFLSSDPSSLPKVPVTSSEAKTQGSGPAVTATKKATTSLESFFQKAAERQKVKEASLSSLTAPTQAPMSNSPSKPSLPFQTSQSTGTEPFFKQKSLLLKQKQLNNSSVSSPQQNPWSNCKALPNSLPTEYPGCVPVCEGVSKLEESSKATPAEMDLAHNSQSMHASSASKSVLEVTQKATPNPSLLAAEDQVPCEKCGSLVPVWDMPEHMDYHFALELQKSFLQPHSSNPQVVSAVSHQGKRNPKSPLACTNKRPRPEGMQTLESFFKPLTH
#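 Pol eta (10 nM) was preincubated with compounds for 15 min at room temperature, after which fluorescent replication substrate (50 nM final) was added to start the reaction. Fluorescence was read kinetically at 0 and 10 min.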
# Pol iota inh = qHTS for Inhibitors of Polymerase Iota; DNA polymerase iota (Homo sapiens), Q9UNA4; Pol iota fluorescent replication assay, 10 min; Potency, µM (series often up to 115 µM), for the others: at the highest dose activity, negative = inhibition, usual class: inhibitors; actives 1% (n = 390,000); AID 588590, 2011; note: potency is the fitted concentration of half-maximal effect
#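 Fluorescent replication assay read twice, at 0 min and 10 min after adding 50 nM (final) substrate. Enzyme (10 nM) and compounds were first incubated 15 min at room temperature; enzyme-free buffer wells were negative controls.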
# Pol iota confirm = qHTS for Inhibitors of Polymerase Iota: Confirmatory Assay for Cherry-picked Compounds. Potency, µM, hits mostly inhibitors. Pol iota primer extension, TAMRA/BHQ fluorescence. shares compounds with Pol kappa inh-1. actives 77% (n = 1,500); note: potency is the fitted concentration of half-maximal effect
# GALK inh confirm = Confirmation Assay for Inhibitors of Human Galactokinase (GALK); Potency, µM (series often up to 115 µM), for the others: at the top dose activity, negative = inhibition, usual class: inhibitors; actives 70% (n = 150); purified GALK, Kinase-Glo ATP depletion luminescence; shares compounds with Pol eta inh-1
# GALK redox cs = Confirmatory Assay for Inhibitors of Human Galactokinase (GALK): Phenol-HRP redox assay counterscreen | shares compounds with Pol eta inh-1 | Phenol red-HRP H2O2 redox cycling, absorbance 600 nm | Potency, µM (highest dose often 115 µM), inactives show at the highest dose activity change, negative = H2O2 signal, hits mostly inhibitors | actives 40% (n = 150)
# HEK293 tox = Secondary Assay for Inhibitors of Human Galactokinase (GALK): HEK-293 Cell Viability Assay. shares compounds with Pol eta inh-1. actives 10% (n = 170). Potency, µM (titrated, usually from 46.1 µM), for the others: at the top dose activity change, negative = cytotoxicity, hits mostly inhibitors. AID 2547, 2010. HEK-293 viability, ATP luminescence (CellTiter-Glo), 24/48 h; note: potency is the fitted concentration of half-maximal effect; % is set by controls: 0 for no effect and ±100 for the full control effect
# Pol kappa inh-2 = qHTS for Inhibitors of Polymerase Kappa: Confirmatory Assay for Cherry-picked Compounds. shares compounds with Pol eta inh-1. purified Pol-kappa, fluorescent strand-displacement substrate. Potency, µM, usual class: inhibitors. actives 76% (n = 920). AID 720501, 2013; note: potency is the fitted concentration of half-maximal effect
# Pol eta inh-2 = qHTS for Inhibitors of Polymerase Eta: Confirmatory Assay for Cherry-picked Compounds. AID 720502, 2013. actives 64% (n = 2,600). Potency, µM, hits mostly inhibitors. Pol eta primer extension, TAMRA/BHQ fluorescence, 10 min. shares compounds with Pol eta inh-1; note: potency is the fitted concentration of half-maximal effect
# FEN1 inh-2 = qHTS Assay for the Inhibitors of FEN1: Confirmatory Assay for Cherry-picked Compounds. shares compounds with FEN1 inh-1. FEN1 flap cleavage, TAMRA/BHQ2 fluorogenic DNA substrate. Potency, µM, actives largely listed as inhibitors. actives 79% (n = 880). AID 720498, 2013; note: potency is the fitted concentration of half-maximal effect; nearly all actives have a fitted effect of over 60% in size
# WRN helicase inh-2 = qHTS for Inhibitors of WRN Helicase: Confirmatory Assay for Cherry-picked Compounds; WRN helicase DNA unwinding, fluorescence kinetic; shares compounds with WRN helicase inh-1; Potency, µM (top dose mostly 57.1 µM), for inactives: at the top dose activity, negative = inhibition, hits mostly inhibitors; actives 63% (n = 610); note: potency is the fitted concentration of half-maximal effect; nearly all actives have a fitted effect of over 65% in size
# TO displacement = qHTS for Inhibitors of WRN Helicase: Thiazole Orange DNA Binding Counterscreen | shares compounds with WRN helicase inh-1 | thiazole orange DNA binding displacement, fluorescence | Potency, µM (top dose mostly 57.1 µM), inactives show top-dose activity change, negative = inhibition, actives largely listed as inhibitors | actives 10% (n = 610) | AID 720499, 2013;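 note: drop in dye fluorescence marks compound binding to DNA; potency is the fitted concentration of half-maximal effect; % is set by controls: 0 for no effect and ±100 for the full control effect; nearly all actives have a fitted effect of over 60% in size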
# BLM helicase inh = qHTS for Inhibitors of WRN Helicase: BLM Helicase Counterscreen for WRN Inhibitors | AID 720503, 2013 | Potency, µM (doses to about 57.1 µM), inactives show top-dose activity change, negative = inhibition, most hits filed as inhibitors | shares compounds with WRN helicase inh-1 | actives 60% (n = 610) | Recombinant BLM helicase DNA unwinding, red fluorescence; note: potency is the fitted concentration of half-maximal effect; nearly all actives have a fitted effect of over 60% in size
# Numbers without * were called inactive; i = inactive; ? = inconclusive; . = no result given; [ ] = another dose, or the depositor's remark. Calls come from the whole dose curve; as a rule, active = well fitted curve in the direction sought with a large enough effect; inconclusive = small, poorly fitted or top-dose-only effect, or another doubt; inactive = no such curve, though single readings can be large; an effect the other way counts as inactive or inconclusive.
SMILES,Pol beta inh,WRN helicase inh-1,Pol kappa inh-1,FEN1 inh-1,Pol eta inh-1,Pol iota inh,Pol eta inh-2,others
Cc1ccccc1C(=O)Nc1ccc2c(c1)OCCO2,4.7%,-3.4%,-7.0%,44.3%,-16.6%,?,.,
C=CCNC(=O)COC(=O)c1c2c(nc3ccccc13)CCC2,22.4µM*,?,89.1µM*,-19.1%,35.5µM*,22.4µM*,53.6*,Pol iota confirm=?
COc1cc2nc(NC3CCN(Cc4ccccc4)CC3)nc(N3CCCN(C)CC3)c2cc1OC,.,.,0.9%,?,.,6.4%,.,
O=c1[nH]c2c(-c3nc(-c4ccc(Cl)cc4)cs3)c(O)cn2c2ccccc12,.,.,-24.2%,-2.4%,.,-26.5%,.,
COc1cccc(-c2ccc3nnc(SCC(=O)Nc4ccc(NC(C)=O)cc4)n3n2)c1,.,?,-11.3%,-27.0%,?,?,?,Pol iota confirm=?
Nc1ccc2nc(-c3cccc(-c4nc5ccc(N)cc5[nH]4)n3)[nH]c2c1,25.1µM*,20µM*,56.2µM*,?,20µM*,14.1µM*,19*,Pol iota confirm=16.8*;Pol kappa inh-2=26.7*;FEN1 inh-2=1.69*;WRN helicase inh-2=5.41µM*;TO displacement=17.1µM*;BLM helicase inh=4.82µM*
COc1ccc2c(=O)n3nc(Nc4cccc(N5CCN(C)CC5)c4)sc3nc2c1,.,.,.,.,.,.,.,FEN1 inh-2=?
Cc1cc(C)n(CCc2nc(-c3ccco3)cs2)n1,31.6µM*,?,70.8µM*,-27.7%,79.4µM*,14.1µM*,84.9*,Pol iota confirm=75.2*
O=C(CCCCCCCC(=O)c1ccccc1)c1ccccc1,26.8%,2.3%,-5.3%,-16.7%,-13.6%,?,.,
Cc1ccc(S(=O)(=O)OCC(=O)Nc2ccc(C(=O)O)c(O)c2)cc1,.,?,25.1µM*,28.2µM*,3.16µM*,20µM*,19*,Pol iota confirm=18.9*;Pol kappa inh-2=3.36*
COc1ccc(C(=O)/C=C/c2ccc(OCc3ccccc3)cc2)cc1CSCC(=O)O,5.4%,?,-19.5%,-17.4%,44.7µM*,44.7µM*,?,Pol iota confirm=?
CC(=O)Nc1nc(-c2ccccc2)cc(-c2ccco2)c1C#N,.,2.3%,-2.6%,-4.7%,-4.5%,11.1%,.,
O=C(O)c1ccc(Cn2cc(/C=C\[N+](=O)[O-])c3ccccc32)o1,?,?,?,-23.4%,22.4µM*,8.91µM*,75.7*,
COc1ccc(C2CC(=O)Oc3c(C(CCN4CCOCC4)c4ccc5c(c4)OCO5)c(OC)cc(OC)c32)cc1 (stereo not drawn),.,.,-10.1%,-20.4%,.,?,.,
O=C1CCCC2=C1C(c1ccc(O)c(O)c1)Nc1ccc3ncccc3c12 (stereo not drawn),11.2µM*,?,39.8µM*,?,35.5µM*,12.6µM*,?,Pol iota confirm=?
O=C(N/N=C/c1coc2ccccc2c1=O)c1cc(Br)c(O)c(Br)c1,-13.4%,-12.6%[11.6 µM],-12.4%,5.8%,?,-7.2%,?,
CCOc1cc(/C=C2\C(=O)N(CCC#N)N=C2C)ccc1OCC(N)=O,5.8%,-13.4%[57.1 µM],-2.9%,-4.6%,-17.2%,?,.,FEN1 inh-2=?
COc1cc(/C=C(\C#N)c2nc3ccccc3[nH]2)ccc1OCc1ccc(F)cc1,11.2µM*,.,-21.1%,?,79.4µM*,?,?,Pol iota confirm=67*
CNc1ccc(Br)cc(C(=O)/C=C/c2ccc3c(c2)OCO3)c1=O,20µM*,?,35.5µM*,50.1µM*,10µM*,3.16µM*,?,
O=C(NCc1ccco1)c1cccc2c1C(=O)c1ccc(/C=C/c3ccccc3)cc1S2(=O)=O,.,-14.5%[11.6 µM],?,?,14.1µM*,25.1µM*,37.9*,Pol iota confirm=42.3*;Pol kappa inh-2=18.9*
